Experiment in all cases: NCI-60 one-dose screen, 48 h (100 = growth as untreated, 0 = no growth, -100 = all killed)
What all share (conditions): 10 µM unless noted

Test [1] has as its system NCI-H23 lung.
Test [2] relates to NCI-H226 lung.
Test [3] has as its system NCI-H322M lung.
The subject of test [4] is HOP-62 NSCLC.
In test [5] the test system is NCI-H460 lung.
Test [6] relates to 786-0 renal.
For test [7], the system named is SF-268 CNS.
Test [8] deals with SF-539 CNS.
The test system of test [9] is M14 melanoma.
For test [10], the system named is U251 CNS.
The subject of test [11] is PC-3 prostate.
Test [12] deals with UACC-62 melanoma.
The subject of test [13] is SK-MEL-28 melanoma.
For test [14], the system named is UO-31 renal.
The test system of test [15] is OVCAR-3 ovarian.
Test [16] concerns SW-620 colon.
Test [17] relates to MCF7 breast.
Test [18] deals with HCT-116 colon.
In test [19] the test system is KM12 colon.
Test [20] has as its system MDA-MB-231 breast.

Structures are written as SMILES. This is part of a sample that, as a whole, favours compounds with a hit. Of some 83,000 tested, about 20% had one in any assay.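 For each line, cells grew in 96-well plates with the test compound present at a single concentration for 48 hours.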 A number with no mark means an inactive call. Active and inactive are the calls of the source. Rule for the calls: active = growth percent below 10; inactive = the rest.

Among the data in PubChem BioAssay (NCI) are growth values, retold here.

For the compound `CC[C@@H](C)/C=C(C)/C=C/C(=O)c1c(O)c(-c2ccc(O)cc2)cn(O)c1=O`, the growth in test [1] was 19.6%; in test [2], -1.76% (active); in test [3], 22.5%; in test [4] it was 9.35% (active); in [5] it was 1% (active); in test [6], 0.309% (active). In addition, the growth was -0.607% (active) in [7]; 5.1% (active) in test [8]; -1.25% (active) in test [9]; 3.54% (active) in test [10]; 37.7% in [11]; -31.6% (active) in test [12]. The growth in test [13] was 34.7%; in test [14], -8.98% (active); in test [15], 25.7%; in test [16], 20.2%; in test [17] it was 15.4%; in [18] it was 16.7%. Also, the growth in test [19] was 23.5%.
With `C=C=[CH][Sn]([c]1ccccc1)([c]1ccccc1)[c]1ccccc1`, the growth in [1] is -43.3% (active); in test [2], -40.4% (active); in [3], -15.6% (active); in test [4], -63.6% (active); in [5], -78.8% (active); in [6] it was -81.2% (active). Further, the growth in test [20] is -53.3% (active); in [7], -69% (active); in [8], -29.9% (active); in test [9] it was -66.1% (active); in test [10], -75.6% (active); in [11], -50.5% (active). Also, the growth in test [12] is -62.3% (active); in [13] it was -56.8% (active); in [14], -84.3% (active); in test [15], -94% (active); in test [16], -74.8% (active); in test [17], -52.5% (active). For the same compound, the growth was -97.4% (active) in [18] and -84.8% (active) in test [19].
Consider `O=CN1N=C(c2ccccc2)CC1c1sc(N(CCCl)CCCl)nc1Cl` (stereo not drawn), for which the growth was 87.5% in test [1]; 85.1% in [2]; 82.4% in test [3]; 86.9% in test [4]; 106% in [5]; 104% in test [6]. In addition, the growth in test [20] was 77.8%; in test [7], 101%; in test [8], 109%; in test [9], 103%; in [10], 96.5%; in test [11], 82.5%. Moreover, the growth in [12] was 67.5%; in test [13], 98.7%; in test [14] it was 71.7%; in test [15], 96.1%; in test [16] it was 105%; in test [17], 90.1%. The growth in test [18] is 89.4%; in test [19] it was 98.9%.
`O=CC(Br)C(Br)c1ccccc1` (stereo not drawn): the growth in test [1] was 104%; in [2], 97.7%; in [3], 103%; in test [4] it was 107%; in test [5], 102%; in test [6], 106%. Besides, the growth is 96.5% in test [20]; 95.7% in [7]; 94% in [8]; 91.8% in test [9]; 102% in [10]; 94.7% in [11]. Moreover, the growth in test [12] was 87.4%; in test [13] it was 93.7%; in [14] it was 74.1%; in test [15] it was 33.3%; in test [16] it was 19.5%; in [17], 44.1%. Further, the growth in test [18] is 2.83% (active); in [19], 96.1%.
As to `O=CN1N=C(c2ccc3c(c2)OCO3)CC1c1sc(N(CCCl)CCCl)nc1Cl` (stereo not drawn), the growth in test [1] is 101%; in [2], 95.9%; in test [3], 75.1%; in test [4], 93%; in test [5], 105%; in test [6], 87.8%. Moreover, the growth in test [20] was 89.9%; in [7], 93.7%; in [8] it was 102%; in [9], 102%; in [10], 98.6%; in [11] it was 88.2%. Moreover, the growth is 77.5% in test [12]; 101% in [13]; 74.5% in test [14]; 95.5% in test [15]; 92.9% in test [16]; 88.9% in test [17]. The growth is 83.8% in [18] and 93.9% in test [19].
With `CN1CCN(C(=O)COc2ccc(/C=C3\CC4C5CC=C6CC(Cl)CCC6(C)C5CCC4(C)C3=O)cc2)CC1` (stereo not drawn), the growth in test [1] was 71.2%; in [2], 77.2%; in [3], 85.7%; in test [4] it was 96.7%; in [5] it was 17.2%; in [6], 70.2%. In addition, the growth is 75.2% in [20]; 73.2% in test [7]; 93.6% in test [8]; -13% (active) in [9]; 34.1% in test [10]; 71.3% in test [11]. The growth in test [12] is 90%; in test [13], 103%; in [14], 99.9%; in test [15] it was 76.1%; in test [16], 40.4%; in test [17] it was 83.9%. For the same compound, the growth was 34.6% in [18] and 72.9% in [19].
Consider `CNC(C)Cc1ccccc1` (stereo not drawn) (tested in a mixture with another compound), for which the growth is 99.2% in test [1]; 99.5% in test [2]; 89.2% in test [3]; 98% in [4]; 104% in [5]; 102% in test [6]. Besides, the growth in test [20] is 120%; in [7], 108%; in test [8], 99.7%; in [9], 103%; in [10], 89.9%; in test [11], 92.8%. Besides, the growth in test [12] was 107%; in test [13], 105%; in [14], 82.9%; in [15], 104%; in test [16], 102%; in [17], 97.3%. The growth in test [18] was 100%; in test [19], 99.8%.
Take `CO[C@@H]1[C@H](OC(=O)NC(=O)CCl)CC[C@]2(CO2)[C@H]1[C@@]1(C)O[C@@H]1CC=C(C)C`: the growth in [1] is 64.1%; in [2], 72.7%; in test [3], 59.8%; in test [4], 64.4%; in [5] it was 23.5%; in test [6] it was 70.4%. Further, the growth in test [20] was 79.9%; in test [7] it was 71.5%; in test [8], 87.6%; in [9], 62%; in [10] it was 5.86% (active); in [11], 20.2%. The growth in [12] was 63.5%; in test [14] it was 52.6%; in [15] it was 71.8%; in test [16], 49.4%; in [17] it was 26.9%; in test [18], 43.8%. Besides, in test [19], the growth is 36.3%.
